# Measurements reported in PubChem BioAssay (Tox21).
# Records with an inconclusive call do not appear. Entries that show only a call come without a potency. The source made the active and inactive calls. Calls come from the whole dose curve; as a rule, active = well fitted curve in the direction sought with a large enough effect in the repeat runs; inconclusive = weak or mixed curves; inactive = no such curve, though single readings can be large; an effect the other way counts as inactive or inconclusive.
# Assay: Human pregnane X receptor (PXR) small molecule agonists, qHTS cell viability counter screen (AID 1346977); note: nearly all actives have a fitted effect of over 50% in size
# Details: PXR-Luc HepG2 viability, CellTiter-Fluor, 24 h; series mostly up to 92.4 µM
# How it was run: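 Fluorescence read-out (CellTiter-Fluor) of viability in PXR-Luc HepG2 cells, multiplexed with the luciferase agonist read. Compounds in DMSO added after 5hr plating; 24hr total exposure at 37C, 5% CO2.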
# Potency is the fitted concentration of half-maximal effect.
row,SMILES,Potency
1,Cc1ccccc1S,inactive
2,CCCCN1CCCC1C(=O)Nc1c(C)cc(C)cc1C (stereo not given),inactive
3,CC(CO)CO,inactive
4,COc1cc(C(=O)NC2CCN(C)CC2)ccc1Nc1ncc2c(n1)N(C1CCCC1)CC(F)(F)C(=O)N2C,8.88 µM (active)
5,CC(C)C[C@H](NC(=O)[C@H](CCc1ccccc1)NC(=O)CN1CCOCC1)C(=O)N[C@@H](Cc1ccccc1)C(=O)N[C@@H](CC(C)C)C(=O)[C@@]1(C)CO1,0.075 µM (active)
6,COc1cc(Nc2c(C#N)cnc3cc(OCCCN4CCN(C)CC4)c(OC)cc23)c(Cl)cc1Cl,11.9 µM (active)
7,O=C(O)CCc1nc(-c2ccccc2)c(-c2ccccc2)o1,inactive
8,CCOC(=O)C1=C(C)NC(C)=C(C(=O)OC)C1c1cccc(Cl)c1Cl (stereo not given),inactive
9,O=C1C(=O)c2ccccc2C(O)=C1C1CCC(c2ccc(Cl)cc2)CC1 (stereo not given),11.9 µM (active)
10,C=CC(=O)[O-].C=CC(=O)[O-].[Zn+2],inactive
11,c1ccc(C[n+]2cccc3ccccc32)cc1,inactive
12,C(=C\c1ccccc1)/c1ccccc1,inactive
13,CCC1CO1 (stereo not given),inactive
14,CC1(CN2CCC(n3c(=O)[nH]c4ccccc43)CC2)OCc2ccccc2-n2cccc21 (stereo not given),29.8 µM (active)
15,Brc1cc2ccccc2c2ccccc12,inactive
16,O=c1cc(-c2ccccc2)oc2ccc3ccccc3c12,inactive
17,CC1(C)O[C@@H]2C[C@H]3[C@@H]4C[C@H](F)C5=CC(=O)C=C[C@]5(C)[C@H]4[C@@H](O)C[C@]3(C)[C@]2(C(=O)CO)O1,inactive
18,CCOC(=O)c1ccc(O)c(O)c1,inactive
19,O=[N+]([O-])c1ccc(O/N=C/c2cc(Br)c(O)c(Br)c2)c([N+](=O)[O-])c1,30.5 µM (active)
20,O=[N+]([O-])c1ccc(Nc2ccc(Nc3ccccc3)c(S(=O)(=O)O)c2)c([N+](=O)[O-])c1,68.6 µM (active)

row,SMILES,Potency
1,CC(C)(O)c1ccc(CNC(=O)c2cccnc2Oc2ccc3nonc3c2)cc1,inactive
2,Cc1[nH]cnc1CN1CCc2c(c3ccccc3n2C)C1=O,inactive
3,CN1CCCN=C1COC(=O)C(O)(c1ccccc1)C1CCCCC1 (stereo not given),inactive
4,O=c1[nH]c2ccc(Cl)cc2o1,inactive
5,COC(=O)[C@H]1[C@H]2C[C@@H]3c4[nH]c5cc(OC)ccc5c4CCN3C[C@H]2C[C@@H](OC(=O)/C=C/c2ccc(O)c(OC)c2)[C@@H]1OC,23.7 µM (active)
6,O=c1cc(-c2ccccc2)oc2cc(O)cc(O)c12,54.5 µM (active)
7,O=C1c2ccccc2C(=O)c2c(O)c(O)cc(O)c21,54.5 µM (active)
8,O=C1CCCCCCCCCCOCCCCO1,inactive
9,c1csc(SSc2cccs2)c1,27.3 µM (active)
10,NC1[C@H]2CN(c3nc4c(cc3F)c(=O)c(C(=O)O)cn4-c3ccc(F)cc3F)C[C@@H]12 (stereo not given in full),29.8 µM (active)
11,Cc1cc(C)cc(N)c1,inactive
12,CCCCC(CC)COP(=O)(O)O (stereo not given),inactive
13,COc1ccccc1N1CCN(CCCCNC(=O)c2ccc(-c3ccc(C(C)=O)cc3)cc2)CC1,inactive
14,Cc1cc(O)ccc1O,inactive
15,CCC(C)(C)OC,inactive
16,FC(F)(F)c1ccccc1Cl,inactive
17,CO/N=C(/C(=O)N[C@@H]1C(=O)N2C(C(=O)O)=C(COC(N)=O)CS[C@H]12)c1ccco1,inactive
18,CCC(=O)C1CC(C(C)C)CC=C1C (stereo not given),inactive
19,CCOC(C)=O,inactive
20,CN(C)CCN1C(=O)c2ccccc2N(C)c2ccccc21,inactive

# Assay: Caspase-3/7 induction in HepG2 cells by small molecules, qHTS assay (AID 1346978); note: nearly all actives have a fitted effect of over 15% in size
# Details: HepG2 caspase-3/7 activation, Caspase-Glo luminescence, 17 h; series mostly up to 92.4 µM
# How it was run: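 Wild-type HepG2 cells, 2,000/well, settled 5 hr at 37 C and 5% CO2, then compound-treated for 17 hr; caspase-3/7 activity read by luminescent Caspase-Glo 3/7 after 30 min at room temperature.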
row,SMILES,Potency
1,Cc1ccccc1S,inactive
2,CCCCN1CCCC1C(=O)Nc1c(C)cc(C)cc1C (stereo not given),inactive
3,CC(CO)CO,inactive
4,COc1cc(C(=O)NC2CCN(C)CC2)ccc1Nc1ncc2c(n1)N(C1CCCC1)CC(F)(F)C(=O)N2C,22.3 µM (active)
5,CC(C)C[C@H](NC(=O)[C@H](CCc1ccccc1)NC(=O)CN1CCOCC1)C(=O)N[C@@H](Cc1ccccc1)C(=O)N[C@@H](CC(C)C)C(=O)[C@@]1(C)CO1,0.266 µM (active)
6,COc1cc(Nc2c(C#N)cnc3cc(OCCCN4CCN(C)CC4)c(OC)cc23)c(Cl)cc1Cl,11.9 µM (active)
7,O=C(O)CCc1nc(-c2ccccc2)c(-c2ccccc2)o1,inactive
8,CCOC(=O)C1=C(C)NC(C)=C(C(=O)OC)C1c1cccc(Cl)c1Cl (stereo not given),inactive
9,O=C1C(=O)c2ccccc2C(O)=C1C1CCC(c2ccc(Cl)cc2)CC1 (stereo not given),inactive
10,C=CC(=O)[O-].C=CC(=O)[O-].[Zn+2],inactive
11,c1ccc(C[n+]2cccc3ccccc32)cc1,inactive
12,C(=C\c1ccccc1)/c1ccccc1,inactive
13,CCC1CO1 (stereo not given),inactive
14,CC1(CN2CCC(n3c(=O)[nH]c4ccccc43)CC2)OCc2ccccc2-n2cccc21 (stereo not given),inactive
15,Brc1cc2ccccc2c2ccccc12,inactive
16,O=c1cc(-c2ccccc2)oc2ccc3ccccc3c12,inactive
17,CC1(C)O[C@@H]2C[C@H]3[C@@H]4C[C@H](F)C5=CC(=O)C=C[C@]5(C)[C@H]4[C@@H](O)C[C@]3(C)[C@]2(C(=O)CO)O1,inactive
18,CCOC(=O)c1ccc(O)c(O)c1,inactive
19,O=[N+]([O-])c1ccc(O/N=C/c2cc(Br)c(O)c(Br)c2)c([N+](=O)[O-])c1,inactive
20,O=[N+]([O-])c1ccc(Nc2ccc(Nc3ccccc3)c(S(=O)(=O)O)c2)c([N+](=O)[O-])c1,inactive

row,SMILES,Potency
1,CC(C)(O)c1ccc(CNC(=O)c2cccnc2Oc2ccc3nonc3c2)cc1,inactive
2,Cc1[nH]cnc1CN1CCc2c(c3ccccc3n2C)C1=O,inactive
3,CN1CCCN=C1COC(=O)C(O)(c1ccccc1)C1CCCCC1 (stereo not given),inactive
4,O=c1[nH]c2ccc(Cl)cc2o1,inactive
5,COC(=O)[C@H]1[C@H]2C[C@@H]3c4[nH]c5cc(OC)ccc5c4CCN3C[C@H]2C[C@@H](OC(=O)/C=C/c2ccc(O)c(OC)c2)[C@@H]1OC,inactive
6,O=c1cc(-c2ccccc2)oc2cc(O)cc(O)c12,inactive
7,O=C1c2ccccc2C(=O)c2c(O)c(O)cc(O)c21,inactive
8,O=C1CCCCCCCCCCOCCCCO1,inactive
9,c1csc(SSc2cccs2)c1,inactive
10,NC1[C@H]2CN(c3nc4c(cc3F)c(=O)c(C(=O)O)cn4-c3ccc(F)cc3F)C[C@@H]12 (stereo not given in full),inactive
11,Cc1cc(C)cc(N)c1,inactive
12,CCCCC(CC)COP(=O)(O)O (stereo not given),inactive
13,COc1ccccc1N1CCN(CCCCNC(=O)c2ccc(-c3ccc(C(C)=O)cc3)cc2)CC1,inactive
14,Cc1cc(O)ccc1O,inactive
15,CCC(C)(C)OC,inactive
16,FC(F)(F)c1ccccc1Cl,inactive
17,CO/N=C(/C(=O)N[C@@H]1C(=O)N2C(C(=O)O)=C(COC(N)=O)CS[C@H]12)c1ccco1,inactive
18,CCC(=O)C1CC(C(C)C)CC=C1C (stereo not given),inactive
19,CCOC(C)=O,inactive
20,CN(C)CCN1C(=O)c2ccccc2N(C)c2ccccc21,inactive
